Reference: PubChem BioAssay (NCATS)
“And” between values parts separate entries of the source, which are not always exact repeats. Equal entries are not always repeated. Results filed as inconclusive are left out. A call without a number means that no potency is given here. A number with no mark means an inactive call. The source made the active and inactive calls. The call rests on the fitted dose curve; in most records, active means well fitted curve in the direction sought with a large enough effect; inconclusive means small, poorly fitted or top-dose-only effect, or another doubt; inactive means no such curve, though single readings can be large; an effect the other way counts as inactive or inconclusive.

Experiments:
Es-2 = test: Primary qHTS to identify gynecologic anti-cancer compounds using libraries of approved drugs and bioactive compounds (AID 1345084); details: Gynecologic cancer cell panel viability, ATPlite luminescence, 48 h; series mostly up to 57.5 µM; further: nearly all actives have a fitted effect of over 55% in size
Summary of the method: (§1)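 Five-point cytotoxicity, 48 h drug exposure at 37 C, 5% CO2, on cells seeded 16 h beforehand. ATP content read by ATPlite luminescence.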

HeLa = test: as above; details: Gynecologic cancer cell panel viability, ATPlite luminescence, 48 h; series mostly up to 57.5 µM
Summary of the method: as §1

Hek293T = test: as above; details: Gynecologic cancer cell panel viability, ATPlite luminescence, 48 h, control line for the selectivity index; series mostly up to 57.5 µM
Summary of the method: as §1

JEG-3 = test: as above; details: Gynecologic cancer cell panel viability, ATPlite luminescence, 48 h; series mostly up to 57.5 µM
Summary of the method: as §1

OV90 = test: as above; details: Gynecologic cancer cell panel viability, ATPlite luminescence, 48 h; series mostly up to 57.5 µM
Summary of the method: as §1

PA-1 = test: as above; details: Gynecologic cancer cell panel viability, ATPlite luminescence, 48 h; series mostly up to 57.5 µM
Summary of the method: as §1

SKOV3 = test: as above; details: Gynecologic cancer cell panel viability, ATPlite luminescence, 48 h; series mostly up to 57.5 µM
Summary of the method: as §1

Tov-21-G = test: as above; details: Gynecologic cancer cell panel viability, ATPlite luminescence, 48 h; series mostly up to 57.5 µM
Summary of the method: as §1

Tov112D = test: as above; details: Gynecologic cancer cell panel viability, ATPlite luminescence, 48 h; series mostly up to 57.5 µM
Summary of the method: as §1

[1] = Drug repurposing screens with cells derived from glioblastoma tumor samples (AID 1345199); details: GBM patient neurospheres viability, ATP luminescence, 48 h; further: nearly all actives have a fitted effect of over 40% in size; further: potency means the concentration at half of the fitted maximal effect
Summary of the method: (§2)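 Four patient lines of CD133+ GBM neurospheres were screened at several concentrations; hits were retested in those lines plus three slower-growing GBM lines, using 48-hour treatment and ATP-based viability.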

astro = test: as above; details: viability, ATP luminescence, 48 h; series mostly up to 45.9 µM
Summary of the method: as §2

[2] = at 45.9 µM (top of the series), tumour line B
[3] = at 45.9 µM (top of the series), tumour line D
[4] = at 46 µM (top of the series), tumour line A

| Structure (SMILES) | Potency (Es-2) | Potency (HeLa) | Potency (Hek293T) | Potency (JEG-3) | Potency (OV90) | Potency (PA-1) | Potency (SKOV3) | Potency (Tov-21-G) | Potency (Tov112D) | activity, negative = cell killing [1, 2] | activity, negative = cell killing [1, 3] | activity, negative = cell killing [1, 4] | Potency (astro) | activity, negative = cell killing ([1]; at 21.2 µM (top of the series), tumour line B) | activity, negative = cell killing ([1]; at 21.2 µM (top of the series), tumour line D) | activity, negative = cell killing ([1]; at 21.3 µM (top of the series), tumour line A) | activity, negative = cell killing ([1]; at 46.1 µM (top of the series), tumour line C) | Potency ([1]; tumour line A) | activity, negative = cell killing ([1]; at 108 µM (top of the series), tumour line B) | activity, negative = cell killing ([1]; at 108 µM (top of the series), tumour line D) |
| --- | --- | --- | --- | --- | --- | --- | --- | --- | --- | --- | --- | --- | --- | --- | --- | --- | --- | --- | --- | --- |
| CCC1(c2ccccc2)CCC(=O)NC1=O (stereo unspecified) | inactive | inactive | inactive | inactive | inactive | inactive | inactive | inactive | inactive | -10.4% | -10.3% | -28.9% | inactive | – | – | – | – | – | – | – |
| Cc1nnc2n1-c1sc(CCC(=O)N3CCOCC3)cc1C(c1ccccc1Cl)=NC2 | inactive | inactive | inactive | inactive | inactive | inactive | inactive | inactive | inactive | -14.3% and -9.87% | -19.2% and -29.4% | -18.9% | inactive | – | – | – | – | – | – | – |
| CC(C)NCC(O)c1ccc(N)c(C#N)c1 (stereo unspecified) | inactive | inactive | inactive | inactive | inactive | inactive | inactive | inactive | inactive | -10.3% | -5.78% | -34.1% | inactive | – | – | – | – | – | – | – |
| Nc1ccccc1C(=O)OCC(O)CO (stereo unspecified) | inactive | inactive | inactive | inactive | inactive | inactive | inactive | inactive | inactive | – | – | – | – | – | – | – | – | – | – | – |
| C[N+]1(C)[C@@H]2CC[C@H]1CC(OC(=O)C(CO)c1ccccc1)C2 (stereo partly specified) | inactive | inactive | inactive | inactive | inactive | inactive | inactive | inactive | inactive | -1.41% | -16.2% | – | inactive | -14.5% | -3.94% | -14.4% | -12.5% | – | – | – |
| C[C@]12C=CC(=O)C=C1CC[C@@H]1[C@@H]2CC[C@@]2(C)[C@H]1CC[C@]2(C)O | inactive | inactive | inactive | inactive | inactive | inactive | inactive | inactive | inactive | -4.86% | -22.4% | – | – | – | – | – | – | – | – | – |
| COP(=O)(OC)OC=C(Cl)Cl | inactive | inactive | inactive | inactive | inactive | inactive | inactive | inactive | inactive | – | – | – | – | – | – | – | – | 7.08 µM (active) | – | – |
| CCCCC1C(=O)NC(=O)N(C2CCCCC2)C1=O (stereo unspecified) | inactive | inactive | inactive | inactive | inactive | inactive | inactive | inactive | inactive | 0.883% | 0.724% | -28.6% | inactive | – | – | – | – | – | – | – |
| CNC(C)Cc1ccc2c(c1)OCO2 (stereo unspecified) | inactive | inactive | inactive | inactive | inactive | inactive | inactive | inactive | inactive | – | – | – | inactive | – | – | – | – | 50.1 µM (active) | 0.451% | -9% |
